# Data from ChEMBL document CHEMBL4513216, “Probing the Open Global Health Chemical Diversity Library for Multistage-Active Starting Points for Next-Generation Antimalarials” (ACS Infect Dis, 2020).
# Out of some 69,000 compounds screened, about 8,600 (12%) showed an effect of 50% or more. For the sample, strong results were picked, then their nearest neighbours and some compounds at random.
# Tested on: Plasmodium berghei
# Assay: Screen against P. berghei liver stage (PbLuc), transformed with Luciferase, at 10uM
# Format: functional, HepG2
# Details: tested at 10 uM
row,Compound,INHIBITION [%]
1,O=S(=O)(c1cccc(F)c1)N1CCCCC1c1ccn[nH]1 (configuration not stated),27.8
2,Cc1nn(C)c(N2CCOCC2)c1CNC1CCC(O)CC1 (configuration not stated),9.14
3,Cc1nc(CCN(C)C(=O)CCNC(=O)c2ccccc2F)no1,43.9
4,Cc1ccc2nc(C(=O)N3CCC(CCn4cccn4)CC3)cn2c1,-14.1
5,O=C(c1cnccn1)N1CC[C@@H]2CO[C@@H](CN3CCCC3)[C@@H]2C1,37.8
6,CN1CCN(C2COC3(CCN(CC4CC4)CC3)C2)CC1 (configuration not stated),-30.1
7,Cc1noc(C2CCC3(CCN(C(=O)c4ncccn4)CC3)O2)n1 (configuration not stated),-14.2
8,CC(C)NC(=O)N1CC[C@@H](N(C)C)[C@@H]1Cc1ccccc1,0.804
9,CCCC(=O)NCC(Cc1cccc(F)c1)N1CCCC1=O (configuration not stated),8.31
10,COc1cc(CCC(=O)N2CCC(c3cncc(C)n3)CC2)on1,14.85
11,Cc1cc(CN(C)C(=O)NCC(C)N2CCc3ccccc32)no1 (configuration not stated),15.6
12,Cc1ccccc1OCCCC(=O)NC(C)c1nnc2n1CCC2 (configuration not stated),-24.2
13,CNCC(=O)N1CC(c2cc(Nc3nc(C)cs3)nc(C)n2)C1,-47.8
14,CC(C)n1ncc2c1NC(=O)CC2c1ccccc1Cl (configuration not stated),9.32
15,CS(=O)(=O)NC(=O)c1nnn(-c2ccccc2)c1C1CC1,8.64
16,O=C1NCCN1CCNc1cc(-c2ccncc2)nc2ccnn12,-4.91

row,Compound,INHIBITION [%]
1,O=C(O)c1cc(S(=O)(=O)Nc2cnn(C3CCOCC3)c2)ccc1F,29.3
2,C/N=C1/c2cc3cc(OC)ccc3n2CCN1Cc1ccccc1,67.6
3,CC(C)(C)c1nc(CN2CCC(c3ccnn3CCO)CC2)no1,-17
4,Cn1nnc2c(N3CC(C(=O)NCc4cccs4)C3)ncnc21,-37.2
5,CN1CCC(N(C)CCC(=O)N2CCC(CCc3ccccc3)CC2)C1 (configuration not stated),74.3
6,Cc1cc(CN(C)C2CCCN(Cc3noc(C4CC4)n3)C2)no1 (configuration not stated),53.8
7,CCN(Cc1ccc(F)cc1Cl)C1CCS(=O)(=O)C1 (configuration not stated),21.6
8,COCCc1noc(C2CCCN(c3nc(N)nc4c3CCCC4)C2)n1 (configuration not stated),65.2
9,COc1ccc(Cc2cccc(C3CCN(C)CC3)n2)cc1,43.8
10,Cc1noc(C)c1CN(C)CC(=O)Nc1ccnn1C(C)C1CC1 (configuration not stated),-72.5
11,COc1cc(C)nc(N2CCN(C(=O)CCc3ccncc3)CC2)n1,7.18
12,O=C(c1cccnc1)N1CCC2(CCN(C(=O)N3CCCC3)CC2)C1,61.1
13,CC(C)c1nc(CN(C)S(=O)(=O)c2cccs2)cs1,55.4
14,N#Cc1cccc(C(=O)N2CC[C@H]3[C@H]2CCN3CC2CCOCC2)c1,34.6
15,COCCn1ccnc1CN(Cc1ccccn1)CC(C)C,44
16,CC(c1cccc(-c2ncccc2F)c1)N(C)C (configuration not stated),-17.4
